# Measurements published in PubChem BioAssay (NCI).
# Compounds without any hit were thinned out: in the full panel of roughly 83,000, 20% have a hit.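 The endpoint reported here, percent growth, reads 100 for growth as untreated, 0 for no net growth and -100 for all cells dead.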 A number with no mark means an inactive call. Activity calls are given as the source filed them. How the source made its calls: active means growth percent below 10; inactive means the rest.
# Columns and labels:
# Test in all cases: NCI-60 one-dose screen, 48 h (100 = growth as untreated, 0 = no growth, -100 = all killed)
# Conditions in all cases: 10 µM unless noted
# NCI-H23 lung = system: NCI-H23 lung
# NCI-H322M lung = system: NCI-H322M lung
# HOP-62 NSCLC = system: HOP-62 NSCLC
# NCI-H460 lung = system: NCI-H460 lung
# HOP-92 NSCLC = system: HOP-92 NSCLC
# NCI-H522 lung = system: NCI-H522 lung
# A549/ATCC NSCLC = system: A549/ATCC NSCLC
# 786-0 renal = system: 786-0 renal
# COLO 205 colon = system: COLO 205 colon
# DU-145 prostate = system: DU-145 prostate
# K-562 leukemia = system: K-562 leukemia
# MALME-3M melanoma = system: MALME-3M melanoma
# MDA-MB-231 breast = system: MDA-MB-231 breast
# RXF 393 renal = system: RXF 393 renal
# SF-268 CNS = system: SF-268 CNS
# SF-295 CNS = system: SF-295 CNS
# SF-539 CNS = system: SF-539 CNS
# UACC-257 melanoma = system: UACC-257 melanoma
# M14 melanoma = system: M14 melanoma
# NCI-H226 lung = system: NCI-H226 lung
SMILES,growth (NCI-H23 lung),growth (NCI-H322M lung) [%],growth (HOP-62 NSCLC),growth (NCI-H460 lung),growth (HOP-92 NSCLC),growth (NCI-H522 lung),growth (A549/ATCC NSCLC),growth (786-0 renal),growth (COLO 205 colon),growth (DU-145 prostate),growth (K-562 leukemia),growth (MALME-3M melanoma),growth (MDA-MB-231 breast),growth (RXF 393 renal),growth (SF-268 CNS),growth (SF-295 CNS),growth (SF-539 CNS),growth (UACC-257 melanoma) [%],growth (M14 melanoma),growth (NCI-H226 lung) [%]
CCCCCC(=O)OCC(=O)O[C@@H]1C[C@]2(C(C)C)O[C@@]1(C)[C@@H]1CC[C@@H](C)[C@H]1[C@@H]2OC(=O)/C=C/c1ccccc1,91.3%,84.6,91.7%,93.3%,95.3%,55.9%,78.7%,54.4%,73.9%,73.4%,42.3%,49.8%,83.6%,-2.83% (active),54.4%,90.2%,92.3%,87.2,69.1%,
COc1ccc2c(O)c(/C=C3\N=Nc4ccccc43)oc2c1C[C@@H]1CCNC[C@H]1F,70.2%,87.6,,11.2%,65.1%,58.1%,35.8%,-62.9% (active),58.2%,78.6%,-37.6% (active),52.9%,15.4%,80.5%,50.3%,79.2%,-82.9% (active),77.2,51.6%,58.3
CC1Cc2c(Cl)ncnc2N(C)c2ccc(F)cc21 (stereo not drawn),103%,99.5,93.2%,108%,65.8%,89.3%,70%,79%,92.5%,110%,99.5%,91.3%,98.9%,104%,93.8%,91.2%,97.5%,70.3,91.5%,
O=C(Nn1c2c(sc1=NCc1ccccc1)C(=O)c1ccccc1C2=O)c1cc2ccc1CCc1ccc(cc1)CC2,32%,106,77.5%,74.9%,127%,52.9%,80%,82.7%,106%,88.8%,48.8%,5.52% (active),40.4%,60.3%,58.6%,94.8%,87.5%,52.6,19.3%,
CO[C@]12C=C/C(=C(/C(=O)OCc3cccnc3)C(=O)CCCCCCCC[C@@]3(OC)C=C/C(=C(/C(=O)OCc4cccnc4)C(=O)CCCCCCCC1)O3)O2,-53.1% (active),18.3,30.9%,3.19% (active),2.61% (active),-4.14% (active),10.7%,-38.4% (active),-0.264% (active),20%,1.46% (active),-31.2% (active),13.9%,-87.2% (active),9% (active),-0.607% (active),3% (active),33.6,3.57% (active),
COC(=O)c1cc(-c2ccccc2)[nH]c1N/N=C/c1c(Cl)cccc1Cl,14.2%,34.6,-28.2% (active),-3.25% (active),10.5%,-41.9% (active),21.7%,9.31% (active),12.5%,-5.4% (active),-21.8% (active),-15.2% (active),10.5%,-18.7% (active),33.1%,-59.5% (active),-33.3% (active),51,-12.3% (active),
Cc1ccc(/C=C2\CN(C(=O)OC(C)(C)C)C/C(=C\c3ccc(C)cc3)C2=O)cc1,56.6%,98.7,94.9%,53%,84.1%,58.4%,81.5%,56.5%,51.6%,38.7%,3.47% (active),83.5%,88.3%,99.4%,49.1%,89.9%,90.4%,79.4,43%,
CCCCC(=O)c1ccco1,89.2%,105,88.7%,106%,99.9%,92.2%,97.9%,97.5%,104%,98.6%,104%,103%,98.7%,97.6%,96%,101%,99.5%,105,90.6%,
CN1CCN(C(=O)OCc2ccc3c(Cl)cc(Cl)c(O)c3n2)CC1,59.6%,60,45.9%,66.8%,71.1%,79.6%,62.5%,86.6%,107%,56.3%,18.1%,81%,90.5%,71.3%,53.3%,45.3%,66.2%,89.3,55.4%,
COc1ccc2c(c1)c(-c1noc(C(=O)c3cn(C)c4ccc(Br)cc34)n1)cn2C,99.3%,97,93.9%,105%,108%,76.9%,84.5%,112%,110%,113%,88%,93.9%,103%,114%,99.2%,117%,101%,92.7,97%,
Clc1ccc2c(c1)N(c1ncnc3ccc(-c4cnc5[nH]ncc5c4)cc13)CC2,52.5%,11.8,24.4%,20.1%,-1.84% (active),40.2%,6.23% (active),18.1%,31.1%,22.4%,51.1%,40.2%,27.3%,-10.5% (active),35.1%,23.1%,24.9%,44.3,43.4%,
COc1cc(-c2nc(SCC(C)C)nc(Nc3cccc4ccccc34)c2C#N)cc(OC)c1OC,102%,101,87.2%,82.3%,92.9%,89.2%,88.4%,103%,95.3%,94.4%,57%,87.7%,57.1%,119%,92.6%,101%,101%,106,103%,
OCCNCCCOc1ccc2ncnc(Nc3ccc(Oc4cccc(C(F)(F)F)c4)c(Cl)c3)c2c1,63.8%,21.5,66.5%,-82.5% (active),40.5%,30.8%,23.8%,-4.05% (active),-27.7% (active),16.3%,1.39% (active),41.1%,-18% (active),-49.3% (active),56%,39.7%,-46.3% (active),54.9,-60.3% (active),
CCN(CC)C(=S)SC(SC(=S)N(CC)CC)C(=O)c1nnn(-c2ccc([N+](=O)[O-])cc2)c1C,98.4%,98.5,97.3%,73.9%,89.5%,79.5%,95.9%,94.2%,95.2%,104%,81%,94.3%,95.1%,114%,92.9%,100%,98.3%,101,96.9%,
O=C1N[C@@H]2NC(=[N+]3CCOCC3)N[C@@H]2N1,103%,96.3,,104%,120%,92.9%,101%,98.8%,115%,114%,98.6%,92.9%,103%,116%,100%,99.9%,98.2%,109,102%,
Cc1ccc(-c2nc3nc(-c4ccc(F)cc4)nc(N4CCNCC4)c3o2)cc1,94.4%,87.7,77.6%,-84.6% (active),90.8%,79.8%,27.2%,-92.8% (active),-78.1% (active),41.7%,-53.1% (active),107%,-29.1% (active),109%,96.7%,91.6%,-72.3% (active),105,-70.9% (active),
